Only some compounds are listed: those with a hit (about 1.7% of all), similar ones and a draw of the others.
GSTO1 inh – GSTO1 inhibition, counter-screen for RBBP9 inhibitors. P78417. recombinant GSTO1, activity-based probe fluorescence polarization. inhibition, % at 5.96 µM. 300,000 tested, 1.1% active. AID 1974;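 active means inhibition above the campaign mean inhibition plus 3 SD, cut at about 35% in these data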
LYPLA2 counter – counter-screen for PME1 inhibitors: inhibitors of human LYPLA2 | AID 2177 | recombinant LYPLA2, FP-Rh probe fluorescence polarization | O95372 | 320,000 tested, 0.38% active | inhibition, % at 5.9 µM;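 active means inhibition above the screen-wide mean plus 3 SD, limit set per campaign, cut at about 26% in these data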
Target sequence (O95372 whole entry, looked up): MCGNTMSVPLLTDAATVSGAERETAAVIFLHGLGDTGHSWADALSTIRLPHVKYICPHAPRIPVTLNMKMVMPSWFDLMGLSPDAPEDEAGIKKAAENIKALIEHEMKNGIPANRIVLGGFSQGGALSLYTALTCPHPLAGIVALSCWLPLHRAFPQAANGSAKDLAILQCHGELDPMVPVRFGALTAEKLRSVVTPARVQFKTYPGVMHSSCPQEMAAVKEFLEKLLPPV
EBNA-1 inhibitor – blocks EBNA-1 binding to DNA; EBNA-1 DNA binding, fluorescence polarization; 300,000 tested, 0.34% active; inhibition, % at 14.8 µM; in the data active means inhibition above about 28%
LYPLA1 counter – counter-screen for PME1 inhibitors: inhibitors of human LYPLA1. O75608. recombinant LYPLA1, FP-Rh probe fluorescence polarization. 320,000 tested, 0.16% active. inhibition, % at 5.9 µM;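 active means inhibition above the mean of all tested compounds plus 3 SD, set per campaign, cut at about 14% in these data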;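 further: inhibitors block serine hydrolase probe labeling of LYPLA1 so polarization falls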
Target sequence (O75608 whole entry, looked up): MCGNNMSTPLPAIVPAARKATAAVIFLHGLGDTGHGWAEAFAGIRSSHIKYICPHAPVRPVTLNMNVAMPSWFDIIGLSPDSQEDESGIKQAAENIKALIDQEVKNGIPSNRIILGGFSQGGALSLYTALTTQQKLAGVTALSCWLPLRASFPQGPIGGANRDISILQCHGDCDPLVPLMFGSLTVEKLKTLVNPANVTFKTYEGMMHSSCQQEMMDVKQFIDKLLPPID
ZTA DNA inh – counter-screen for EBNA-1 inhibitors: inhibitors of Epstein-Barr virus ZTA. inhibition, % at 11 µM. P03206. ZTA-DNA binding, fluorescence polarization. 320,000 tested, 0.15% active; in the data active means inhibition above about 33%
PAD4 FP inh – inhibitors of human PAD4; Q9UM07; recombinant PAD4, RCA probe fluorescence polarization; inhibition, % at 6.36 µM; 330,000 tested, 0.41% active;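 active means percent inhibition above a cutoff equal to the mean of all tested compounds plus 3 SD, cut at about 15% in these data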
ZTA inh confirm – EBV ZTA DNA binding inhibition, confirmation | inhibition, % at 11.1 µM | 320 tested, 30% active | Zta-ZRE DNA binding, fluorescence polarization | shares compounds with ZTA DNA inh;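 active means mean inhibition across triplicate runs above the hit threshold derived for the original primary screen, cut at about 33% in these data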
EBNA1 counter – counter-screen for ZTA inhibitors: EBNA-1 DNA binding inhibition | fluorescence polarization | inhibition, % at 14.8 µM | 320 tested, under 10 active | shares compounds with ZTA DNA inh; call rule not given here
Each line names hits and unclear results; the compound was inactive in the other large screens (follow-up assays come after a bar, where shown); ! = not confirmed by another sample.

O=C(CCN1C(=O)/C(=C\c2ccco2)SC1=S)Nc1ccc(C(=O)O)c(O)c1	ZTA DNA inh 44 | ZTA inh confirm inactive | EBNA1 counter inactive
CCOC(=O)c1c(NC(=O)Cn2nc(C(=O)O)c3ccccc3c2=O)sc(CC)c1C	ZTA DNA inh 36 | ZTA inh confirm inactive | EBNA1 counter inactive
C#CCOCCOCCOCCNc1nc(N2CCN(C(=O)CCCCCCCCCCNC(=O)[C@H](CO)n3cc(CCCSC)nn3)CC2)nc(N2CCN(C(=O)CCCCCCCCCCNC(=O)[C@H](CCCN=C(N)N)n3cc(C[C@@H](C)CC)nn3)CC2)n1	ZTA DNA inh 96 | ZTA inh confirm 69 | EBNA1 counter inactive
O=C(N/N=C/c1cccs1)c1cccc(S(=O)(=O)Nc2ccc(Cl)cc2)c1	none
CCc1nc(SCC(=O)Nc2nccs2)c2oc3ccccc3c2n1	ZTA DNA inh 42 | ZTA inh confirm 38 | EBNA1 counter inactive
CCOC(=O)c1[nH]c(C)c(C(=O)N2CCN(c3ccc(OC)cc3)CC2)c1C	none
Cc1ccc(-c2cc(C(=O)NCCCN3CCOCC3)c3ccc(Cl)c(C)c3n2)cc1	ZTA DNA inh 34 | ZTA inh confirm inactive | EBNA1 counter inactive
O=C(Nc1ccc2c(c1)CCCN2C(=O)c1cccs1)c1c(F)cccc1Cl	ZTA DNA inh 42 | ZTA inh confirm inactive | EBNA1 counter inactive
O=C1CCCC2=C1Sc1ccc(Cl)cc1N2	none
O=C1CC(N2CCN(c3ccccn3)CC2)C(=O)N1c1ccc(F)cc1 (stereo not drawn)	none
COC/C=C/C1=CC2=CC(=O)C(C)(OC(=O)c3cccs3)C(=O)C2=CO1 (stereo not drawn)	none
O=C(COc1ccccc1)N1CCN(c2ccc([N+](=O)[O-])c(N3CCCCC3)c2)CC1	none
Cc1n[nH]c(=O)c2c(NC(=O)CSc3nncn3C(C)C)oc(C)c12	none (no result: GSTO1 inh, EBNA-1 inhibitor)
COc1cccc(CN2CCNC(=O)C2CC(=O)N(C)C2CCOCC2)c1OC (stereo not drawn)	none
CC(C)Oc1ccc(C(=O)Nc2nc3ccccc3[nH]2)cc1	none
C#CCOCCOCCOCCNc1nc(N2CCN(C(=O)CCCCCCCCCCNC(=O)Cn3cc(C[C@@H](C)O)nn3)CC2)nc(N2CCN(C(=O)CCCCCCCCCCNC(=O)[C@H](CCCN=C(N)N)n3cc(C[C@@H](C)CC)nn3)CC2)n1	ZTA DNA inh 56 | ZTA inh confirm inactive | EBNA1 counter inactive
Nc1nnnn1/N=C/c1ccc(F)cc1	ZTA DNA inh 52 | ZTA inh confirm inactive | EBNA1 counter inactive
COc1ccc(S(=O)(=O)Nc2cccc(C)n2)c2ccccc12	ZTA DNA inh 34 | ZTA inh confirm inactive | EBNA1 counter inactive
CCOC(=O)C1Nc2ccc(C(=O)O)cc2C2C=CCC12 (stereo not drawn)	ZTA DNA inh 60 | ZTA inh confirm inactive | EBNA1 counter inactive
Cc1cc(=O)oc(C)c1C(=O)OCC(=O)c1ccc(Cl)cc1	ZTA DNA inh 36 | ZTA inh confirm inactive | EBNA1 counter inactive
Cc1cc(C)c(S(=O)(=O)Nc2ccnc(-c3cccnc3)n2)c(C)c1	none
COc1ccc(CNC(=O)[C@@H](C)NC(=O)C2CCN(C(=O)[C@@H](N)CCSC)CC2)cc1	none
CCC(Oc1ccccc1)C(=O)Nc1nc2ccccc2[nH]1 (stereo not drawn)	ZTA DNA inh 37 | ZTA inh confirm inactive | EBNA1 counter inactive
CN(CC(=O)Nc1ccc(Cl)c(Cl)c1)CC(=O)Nc1ccc2c(c1)OCO2	ZTA DNA inh active (no result: GSTO1 inh, EBNA-1 inhibitor) | ZTA inh confirm inactive | EBNA1 counter inactive
O=C(O)c1cccc(-n2cccc2/C=C/[N+](=O)[O-])c1	ZTA DNA inh 56 | ZTA inh confirm inactive | EBNA1 counter inactive
CCCn1c(N)c(C(=O)CSc2nc(N)cc(=O)[nH]2)c(=O)n(C)c1=O	none (no result: GSTO1 inh, EBNA-1 inhibitor)
NC1=NC(=O)/C(=C/c2ccc(-c3ccc(S(N)(=O)=O)cc3)o2)S1	ZTA DNA inh 37 | ZTA inh confirm inactive | EBNA1 counter inactive
CS(=O)(=O)c1ccc(Cl)c(NC(=O)Cc2ccccc2F)c1	none
COc1ccc(N2CC(C(=O)NNC(=O)c3ccc(Br)cc3)CC2=O)c(OC)c1 (stereo not drawn)	none
CCc1ccc(C(C)NC(=O)c2ccncc2)cc1 (stereo not drawn)	ZTA DNA inh 114 | ZTA inh confirm inactive | EBNA1 counter inactive
CC1=CC(C)(C)Nc2ccccc21	ZTA DNA inh 39! | ZTA inh confirm inactive | EBNA1 counter inactive
Cc1cc(C(=O)O)ccc1-n1c(C)cc(C=C2C(=O)c3ccccc3C2=O)c1C	none
COc1ccc(NS(=O)(=O)c2ccc3c(c2)[C@H]2C=CC[C@H]2[C@@H](c2ccc(C(=O)O)cc2)N3)cc1	ZTA DNA inh 35 | ZTA inh confirm 48 | EBNA1 counter inactive
O=C1Nc2ccc(Br)cc2/C1=C/c1ccc(C(=O)O)cc1	ZTA DNA inh 34 | ZTA inh confirm 46 | EBNA1 counter inactive
COc1ccc(-c2nc(N)n(C(=O)c3cccs3)n2)cc1	ZTA DNA inh 79 | ZTA inh confirm inactive | EBNA1 counter inactive
CC1CCN(S(=O)(=O)c2ccc(C(=O)OC(C)C(=O)N(C)C3CCCCC3)cc2)CC1 (stereo not drawn)	none
COC(=O)c1ccc(CNC(=O)CNC(=O)c2sc3ccccc3c2Cl)cc1	ZTA DNA inh 83 | ZTA inh confirm 70 | EBNA1 counter inactive
CC(C)(C)n1nnnc1C(c1cccc(C#N)c1)N1CCCc2ccccc21 (stereo not drawn)	ZTA DNA inh 44 | ZTA inh confirm inactive | EBNA1 counter inactive
O=[N+]([O-])c1ccc(O)c(/C=N/n2c(-c3ccccc3)n[nH]c2=S)c1	none
CS(=O)(=O)c1ccc2nc(NC(=O)c3ccc(NS(=O)(=O)c4ccc(F)c(F)c4)cc3)sc2c1	ZTA DNA inh 87 | ZTA inh confirm 39 | EBNA1 counter inactive
CCCCCN(C(=O)CCC(=O)OCc1cc(C)ccc1C)c1c(N)n(CCCC)c(=O)[nH]c1=O	none
CCCn1c(=O)c(C(=O)OCC)c(O)c2cc(Br)ccc21	none
CCCCCn1nc(C(=O)N(CC)c2c(N)n(CCCC)c(=O)[nH]c2=O)c2ccccc2c1=O	none (no result: GSTO1 inh, LYPLA2 counter, EBNA-1 inhibitor, LYPLA1 counter, ZTA DNA inh)
CCN1C(=NCCOC)N[C@@H](c2ccccc2)[C@H](C(=O)OC)[C@H]1C	none (no result: GSTO1 inh, LYPLA2 counter, EBNA-1 inhibitor, LYPLA1 counter, ZTA DNA inh)
O=C(NCC1CCCO1)C(c1ccc(N2CCOCC2)cc1)N(C(=O)Cn1nnc2ccccc21)c1ccccc1F (stereo not drawn)	none
CC(=O)c1cccc(NC(=O)NNC(=O)c2ccc3ccccc3c2)c1	ZTA DNA inh 76 | ZTA inh confirm inactive | EBNA1 counter inactive
Cc1ccc(S(=O)(=O)Nc2c(O)ccc3ccccc23)cc1	none
c1ccc(-n2ncc3c(N4CCN(c5ccccn5)CC4)nc(N4CCCCCC4)nc32)cc1	ZTA DNA inh 40 | ZTA inh confirm inactive | EBNA1 counter inactive
O=C(Nc1csnn1)c1csnn1	ZTA DNA inh 49 | ZTA inh confirm inactive | EBNA1 counter inactive
Oc1c(C=NCc2ccccc2)sc2ccccc12	none

Screening results: PubChem BioAssay, The Scripps Research Institute Molecular Screening Center
